Assay results published in PubChem BioAssay (NCI).
About 83,000 compounds went through this panel and 20% of them were active in at least one assay; those are over-represented in the sample as a whole.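 A percent growth of 40 corresponds to 60% growth inhibition; 0 means no net growth; -100 means all cells died. Active threshold: below 10.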 Unmarked numbers belong to inactive results. The source made the active and inactive calls.

system: HL-60(TB) leukemia; experiment: NCI-60 one-dose screen, 48 h (100 = growth as untreated, 0 = no growth, -100 = all killed); conditions: 10 µM unless noted

SMILES | growth
COc1cc(C2C(C#N)=C(N)OC3=C2C(=O)c2ccccc2C3=O)cc(OC)c1OC (stereo not given) | 15.2%
O=C(Nc1ccccc1C(F)(F)F)C1=NCCCCN1 | 99.8%
NC(=S)N1N=C(c2ccc(Cl)cc2)CC1c1cc2ccccc2[nH]c1=O (stereo not given) | 75.1%
CC(=O)O[C@@H]1C[C@]2(C)[C@H]3[C@H](O)C[C@@H]4C5=CC(C)(C)CC[C@]5(C)CC[C@@]4(C)[C@]3(C)CC[C@H]2C(C)(C)[C@H]1O | 120%
Cc1cc(N(CCCNc2ccnc3cc(Cl)ccc23)Cc2ccccn2)nc(N2CCCC2)n1 | 65.8%
CCN(CC)CCN1C(=O)c2c(c(C)c3c(oc4cc(O)ccc43)c2C)C1=O | -50.6% (active)
O=C(NOC1OC(CO)C(O)C(O)C1O)Nc1ccccc1 (stereo not given) | 74.5%
Cc1cc2cn3c4ccc(O)cc4nc(N)c3c2cc1C | -32.5% (active)
N=c1ccn2c(n1)OC1C(O)C(CO)OC12 (stereo not given) | 106%
CC(=O)c1ccc(NC(=O)CSc2nnc(-c3cc(-c4ccc(Cl)cc4)nc4ccccc34)o2)cc1 | 91.3%
COc1cc(/C=C/c2cc(/C=C/c3ccc(O)c(OC)c3)n(C(=O)c3ccc(Cl)cc3)n2)ccc1O | -12.4% (active)
CN(C)Cc1ccc(NC(=O)c2cncc(C#Cc3cnc(N)c4ncccc34)c2)cc1C(F)(F)F | 31.1%
Cc1cc(NCc2cc(Nc3ccnc4cc(Cl)ccc34)ccc2F)nc(Cl)n1 | 22.9%
CCN1CCN(c2cc(C)nc(NCc3cc(Nc4ccnc5cc(Cl)ccc45)ccc3F)n2)CC1 | 95.7%
CCOC(=O)N1CCC(N=C2CSc3nnc(-c4cc(C(F)(F)F)cc(C(F)(F)F)c4)n3N2)CC1 | -40.7% (active)
O=C(/C=C/c1sc(Cl)nc1Cl)c1ccc(Br)cc1 | 71.4%
O=c1cc(-c2ccccc2)[nH]c2ncc(-c3ccc(F)cc3)n12 | 18.9%
CC(=O)CCC(=O)OCc1cc(=O)c(O)co1 | 95%
CC1CCCCC[N+]12CCCC2 (stereo not given) | 102%
COc1cc(-c2nc(-c3nc4cc(C(=O)c5ccccc5)ccc4[nH]3)cc3c2[nH]c2ccccc23)cc(OC)c1OC | 89.7%

SMILES | growth
Cn1c2c(cc(S(=O)(=O)c3ccccc3)c1=O)CCc1c-2cnn1-c1ccc(Cl)cc1 | 73.1%
O=C1N=C(N2CCOCC2)S/C1=C\c1cn(-c2ccccc2)nc1-c1ccccc1 | 105%
COc1ccc(C(=O)COc2ccc(/C=C3\Oc4ccc(Cl)cc4C3=O)cc2)cc1 | 16.5%
CCCCNC(=O)c1cc([N+](=O)[O-])cc(C2CCCCC2)c1O | 19.8%
CC(C)CSc1ncnc2nc[nH]c12 | 133%
COC(=O)CCCCCn1c2ccccc2c2c3c(c4c5ccccc5[nH]c4c21)C(=O)N(O)C3=O | 19.1%
C=CCNc1ccccc1 | 125%
Cc1nnc2nc(N)[nH]n2c1=O | 99.6%
CN1CCCN(C(c2ccccc2)c2ccc(Cl)cc2)CC1 (stereo not given) | 93.5%
COC(=O)[C@H]1Cc2c([nH]c3ccccc23)[C@H](c2ccc3c(c2)OCO3)N1 | 98.6%
CC1=NNC(=O)C1C (stereo not given) | 124%
COc1ccc(CN2c3ccccc3Oc3ccccc32)cc1O | 15.6%
Clc1ccc2c(NCCCN3CCN(c4nc(N5CCOCC5)nc5ccccc45)CC3)ccnc2c1 | -51.5% (active)
Cc1ccc(Nc2nc(-c3cc(O)c(C)c(C)c3O)cs2)cc1 | 9.51% (active)
Cn1c(=O)c2c(c3ccccc31)OC(N)=C(C#N)C21C(=O)c2ccccc2C1=O | 98.1%
COc1ccc2c(c1)N(CCO)C1=C(C(=O)OC1)C2c1ccc(OC)c(OC)c1 (stereo not given) | -2.68% (active)
Cn1cc(-c2csc(-c3cn(CCN)c4ccc(F)cc34)n2)c2cccnc21 | 47.1%
CN(C)CCOc1ccccc1NC1=C(Cl)C(=O)C(Nc2ccccc2OCCN(C)C)=C(Cl)C1=O | -18.9% (active)
O=C(NCc1cccc(CNC(=O)Nc2nc3ccccc3[nH]2)c1)Nc1nc2ccccc2[nH]1 | 10.1%
CN(C)CCCn1c2nc(=O)[nH]c(=O)c-2nc2cc(Cl)c(Cl)cc21 | 76%
